eIF4H FP inh = inhibitors of RNA binding by human eIF4H. Q15056. eIF4H fluorescence polarization binding assay. inhibition, % at 35 µM. 0.94% of 290,000 active. AID 2012;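 also: calls also rest on retests at 20 µM and on dose response follow-up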
ALR H2O2 inh = human ALR oxidase inhibition via reduced H2O2. 3.8% of 290,000 active. AID 485317. purified ALR, DTT oxidation, H2O2 HRP-luminol luminescence. inhibition, % (test concentration not listed);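 active = mean replicate inhibition above about 79%, with every replicate also reaching it, limit read from the data; inconclusive = only one of the two criteria met; inactive = mean below limit and not every replicate reaching it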
SUMO HTRF inh = blocks human SUMOylation mediated by UBC9; HTRF SUMOylation assay, SAE1/SAE2 + UBC9, in vitro; inhibition, % at 35 µM; 0.36% of 290,000 active; AID 2006; in the data active = inhibition above about 50%, passing the limit was not always enough; inconclusive = no clear call, values can overlap the other calls
Target sequence (P63279 whole entry, looked up): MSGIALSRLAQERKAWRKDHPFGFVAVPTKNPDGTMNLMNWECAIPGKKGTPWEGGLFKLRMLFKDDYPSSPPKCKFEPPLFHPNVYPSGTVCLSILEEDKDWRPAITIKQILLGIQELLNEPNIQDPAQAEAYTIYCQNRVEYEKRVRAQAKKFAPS
Efflux pump mplx = antifungal efflux pump inhibition, Nile Red retention. 0.44% of 330,000 active. inhibition, % at 10 µM. S. cerevisiae Candida pump triplex. AID 485275;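 active = plate passing quality check with inhibition over a set limit, or well fluorescence over plate mean plus 4 SD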;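 also: Nile Red retained in pooled yeast measured as flow cytometry median fluorescence; 0% = buffer negative control and 100% = Enniatin B positive control; higher means more Nile Red kept so more efflux inhibition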
PABP polyA inh = PABP-poly(A) binding inhibition. P11940. PABP-poly(A) RNA binding, fluorescence polarization. inhibition, % at 35 µM. 1% of 290,000 active;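 also: calls also rest on retests at 20 µM and on dose response follow-up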
PABP1 MLLE inh = inhibitors of microRNA-mediated deadenylation, human PABP1 MLLE binding; 0.36% of 360,000 active; GST-MLLE / FITC-PAM2 fluorescence polarization; P11940; inhibition, % at 20 µM; in the data active = inhibition above about 35%, passing the limit was not always enough;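 also: plate controls were DMSO wells with GST-MLLE for no effect and wells lacking GST-MLLE protein for full effect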
The depositor's hits bear a star; i = inactive; ? = inconclusive; . = not tested or not shown; ! = a repeat was not active. In the library only some 4.7% were active in any assay of this set; here they are far more common. Unless noted, no rule for the calls is given here.

SMILES	eIF4H FP inh	ALR H2O2 inh	SUMO HTRF inh	Efflux pump mplx	PABP polyA inh	PABP1 MLLE inh
Fc1ccc(N2CCN(Cc3ccccn3)CC2)cc1	-5	97*	9	0	32	2
CCCCOc1ccc(C(=O)N(CC)CC(=O)NCc2cccs2)cc1	-11	1	3	-1	-1	-5
O=C(O)c1cc([N+](=O)[O-])cc2c1C=Cc1ccccc1O2	41	-7	0	0	32	-8
Cc1oc(-c2ccccc2Cl)nc1CS(=O)CC(=O)NCc1ccc(Cl)cc1 (stereo unspecified)	-23	99*	8	0	-3	-2
CC(NC(=S)Nc1ccccc1C(F)(F)F)C1CC2CCC1C2 (stereo unspecified)	-5	.	14	0	10	46*
O=C(O)CNC(=O)CC1S/C(=N/N=C2\CSC(=O)N2)NC1=O (stereo unspecified)	14	33	-25	0	8	42*
O=C(NCSc1ccncn1)c1ccccc1	-1	99*	-19	0	7	28
COc1ccc(NC(=O)CSc2nc(O)c(Cc3ccccc3)c(=O)[nH]2)cc1	2	99*	11	-1	3	40*
CCn1cnc2cc(NS(=O)(=O)c3ccc(OC)c(OC)c3)ccc21	-6	-6	0	0	3	-4
CSC1=NSC2=NC(=O)/C(=C\c3coc4ccccc4c3=O)C(=N)N12	49	97*	-4	0	-4	i
Cc1sc2nc(SCC(=O)NCc3ccco3)n(CCc3ccccc3)c(=O)c2c1C	5	.	17	0	5	-3
CC1(C(=O)NCC2CCCCC2)CCN1C(=O)Cc1ccc(-c2ccccc2)cc1 (stereo unspecified)	.	.	.	.	.	3
CCOc1ccc(-c2nc(CCl)cs2)cc1OC	-11	99*	9	0	-9	20
Cc1ccc(-n2ncc3c(SCC(=O)Nc4cc(C)on4)ncnc32)c(C)c1	0	.	6	0	-3	12
COc1cc(/C=C2\SC(=S)N(CC(=O)O)C2=O)ccc1OC(=O)c1ccco1	-11	99*	-4	0	13	11
CCC(=O)N1CCN(c2ccc(NC(=S)NC(=O)c3ccc(OC)c([N+](=O)[O-])c3)cc2)CC1	-3	27	0	0	-6	42*
COc1ccc(CCNc2nc(-c3ccc(NC(C)=O)cc3)cs2)cc1OC	-4	97*	-19	0	-6	2
O=C(Nc1cccc(S(=O)(=O)N2CCCCCC2)c1)C1CC(=O)N(c2ccc3c(c2)OCCO3)C1 (stereo unspecified)	.	-1	.	0	.	11
COc1ccc(-n2c(=O)c3c4c(sc3n3c(=S)[nH]nc23)CCCC4)cc1	-11	96*	16	0	-9	-104
COCCn1c(=NC(=O)CCS(=O)(=O)c2ccccc2)sc2cc(C(=O)OC)ccc21	1	5	8	0	-3	-2
CCN(CC)Cc1c(C(=O)N/N=C/c2ccccn2)nnn1-c1nonc1N	19	3	0	0	2	-4
CSc1cccc(NC(=O)Nc2ccccc2C(N)=O)c1	-16	91*	20	0	9	10
C=CCn1c(CSc2ccccc2[N+](=O)[O-])n[nH]c1=S	84*	58	42	0	21*	-6
COc1ccc(CC(=O)Nc2cc(S(=O)(=O)Nc3ccc(OC)cc3)ccc2OC)cc1	.	3	.	0	.	-5
Cc1ccc(/C=C2/C(=N)N3N=C(CC(=O)N4CCCC4)SC3=NC2=O)cc1	13	97*	-8	0	3	-10
SMILES	eIF4H FP inh	ALR H2O2 inh	SUMO HTRF inh	Efflux pump mplx	PABP polyA inh	PABP1 MLLE inh
CCC(C)NC(=O)c1ccc(N2CC3CC(C2)c2cccc(=O)n2C3)c(NC(=O)c2ccc(Br)o2)c1 (stereo unspecified)	-4	4	14	0	-12	18
COc1ccc(-c2nc(NC(=O)c3ccc(OCC(=O)N4CCOCC4)c(OC)c3)sc2C)cc1	-18	96*	12	0	-6	14
CC(=O)NN1C(=O)/C(=C/c2ccc(C(C)C)cc2)SC1=S	-2	98*	-22	0	-5	7
C[C@@H]1CN([C@H](C)CO)S(=O)(=O)c2ccc(Br)cc2O[C@H]1CN(C)C(=O)Nc1ccccc1	.	.	.	.	.	-5
Cc1c(C(=O)NCC(c2ccco2)N2CCCC2)sc2ccccc12 (stereo unspecified)	.	-4	.	0	.	-10
O=C(NC1CCCCCC1)C1CCCN1S(=O)(=O)c1cccc2cccnc12 (stereo unspecified)	15	97*	24	0	-1	1
O=C(NCc1ccccc1)C1CCCN1S(=O)(=O)c1cccc2cccnc12 (stereo unspecified)	-1	-175	-8	0	-16	17
N#C/C(=C\c1cc(O)c(O)c(O)c1)C(N)=O	54*	99*	19	0	30*	-12
COc1ccc(C(=O)N/N=C/C2CC=CCC2)cc1OC (stereo unspecified)	0	93*	-12	0	-4	-1
COCC(C)n1c(C)cc(C(=O)COC(=O)c2ccc3c(c2)NC(=O)CS3)c1C (stereo unspecified)	43	36	10	0	-2	39*
Cc1ccc(C(=O)CCNc2ccccc2)o1	-16	97*	15	0	-6	-4
Cc1ccc(S(=O)(=O)Nc2ccc(Br)cc2C(NCC(=O)O)c2ccccc2)cc1 (stereo unspecified)	2	5	-12	0	4	-3
N#CC1=C(N)Oc2cc(N)ccc2C1c1ccc(F)cc1F (stereo unspecified)	59	-19	6	0	20*	-28
Cc1ccc(NC2CCCN(C(=O)c3cccnc3)C2)cc1C (stereo unspecified)	-5	93*	-17	0	0	6
CN(Cc1c(C(=O)N/N=C/c2ccc(O)cc2)nnn1-c1nonc1N)c1ccccc1	.	100*	.	0	.	3
CC[C@H](NC(=O)CC[C@H]1O[C@@H](n2cnc3c(NC(=O)c4ccccc4)ncnc32)[C@H](O)[C@@H]1O)c1ccccc1	.	.	.	.	.	-6
COC(=O)[C@]1(C)N[C@H](CN(C)C(=O)Nc2ccc(OC)cc2)[C@@H]2C(=O)N(Cc3ccccc3)C(=O)[C@@H]21	.	.	.	0	.	5
Cn1ccnc1SCC(=O)c1ccc2ccccc2c1	10	99*	25	0	-5	-149
Nc1ccc2nc(C3CCCCC3)[nH]c2c1	-4	99*	-9	0	5	-12
NCCc1nnc(SCC(=O)Nc2ccc(Br)cc2)o1	-5	98*	-11	0	2	-9
CC[n+]1c(-c2ccc(C)cc2)csc1Nc1c(C)n(C)n(-c2ccccc2)c1=O	-2	.	-2	0	7	-2
Cc1ccc(S(=O)(=O)/C(C#N)=C/c2c(N3CCOCC3)nc3c(C)cccn3c2=O)cc1	?	-19	9	0	?	0
Cc1cccc(NC(=O)CSc2nc(=O)n(CCCN3CCOCC3)c3c2CCCC3)c1C	.	.	.	.	.	0
C=C(C)C(=O)Nc1cccc(C2=NOC3(C2)C[C@@H](C(N)=O)N(C(=O)C(=C)C)C3)c1 (stereo partly specified)	93*	.	17	0	61*	7
COc1ccc(N=Nc2ccc(N)nc2N)cc1	-12	.	12	0	-1	3
CC1Cc2cc(S(=O)(=O)N3CCCCC3C)ccc2N1C(=O)C1CCC1 (stereo unspecified)	7	-2	-6	0	-1	-3

Screens (PubChem)
